Cruzain Triton – inhibitors of Trypanosoma cruzi cruzain with detergent; AID 1478; 200,000 tested, 0.43% active; P25779; purified cruzain, Z-FR-AMC fluorescence, 0.01% Triton; Potency, µM, usual class: inhibitors; note: nearly all actives have a fitted effect of over 40% in size
Target sequence (P25779 123-467 limits assumed): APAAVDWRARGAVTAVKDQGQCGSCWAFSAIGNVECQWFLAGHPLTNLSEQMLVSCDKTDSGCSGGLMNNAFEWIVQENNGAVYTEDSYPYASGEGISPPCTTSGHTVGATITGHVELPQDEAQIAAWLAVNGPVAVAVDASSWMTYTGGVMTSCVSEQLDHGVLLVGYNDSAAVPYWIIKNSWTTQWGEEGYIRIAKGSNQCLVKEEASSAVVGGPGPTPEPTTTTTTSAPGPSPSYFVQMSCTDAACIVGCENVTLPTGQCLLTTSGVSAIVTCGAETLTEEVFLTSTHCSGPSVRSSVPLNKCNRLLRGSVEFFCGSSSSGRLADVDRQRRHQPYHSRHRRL
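Purified cruzain (1.5 nM final) was preincubated with compounds for 15 min at room temperature in 100 mM sodium acetate pH 5.5, 5 mM DTT, 0.01% Triton X-100. Reaction started with 2 uM Z-FR-AMC; AMC fluorescence change over 60 s gave activity.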
Cruzain inh noDet – cruzain (T. cruzi) inhibition without detergent. purified cruzain, Z-FR-AMC fluorescence, no detergent. P25779. Potency, µM, hits mostly inhibitors. 200,000 tested, 2.3% active. AID 1476; note: nearly all actives have a fitted effect of over 40% in size
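Detergent-free condition (0.00005% Triton X-100) in acetate buffer pH 5.5 with DTT. 1.5 nM enzyme and compound were pre-mixed 15 min, then 2 uM Z-FR-AMC substrate added; reaction progress from fluorescence change between first and third reads (60 s).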
Numbers stand for hits. Hits are enriched below; roughly 2.4% of the tested compounds scored in any of these assays. Calls come from the whole dose curve; as a rule, active = well fitted curve in the direction sought with a large enough effect; inconclusive = small, poorly fitted or top-dose-only effect, or another doubt; inactive = no such curve, though single readings can be large; an effect the other way counts as inactive or inconclusive.

Results for O=C(C[n+]1ccc2ccccc2c1)Nc1cc(C(F)(F)F)ccc1Cl ?
Cruzain Triton: inactive; Cruzain inh noDet: inactive

What do the screens show for `CCOc1cc(/C=N\Nc2ccc([N+](=O)[O-])cc2)ccc1OCC(=O)Nc1ccc(C)c(C)c1`?
Cruzain Triton: inactive; Cruzain inh noDet: inconclusive

What do the screens show for `CCOc1ccc(NC(=O)C2CC(=O)N(c3ccc(C(C)C)cc3)C2)cc1` (stereo not given)?
Cruzain Triton: inactive; Cruzain inh noDet: inactive

Results for N#Cc1c(NC(=O)c2ccccc2)sc2c1CCCCC2 ?
Cruzain Triton: inactive; Cruzain inh noDet: inactive

Results for Cc1cccc(N(CC(N)=O)C2SC(=O)N(Cc3cccc(C(=O)O)c3)C2=O)c1 (stereo not given) ?
Cruzain Triton: inactive; Cruzain inh noDet: inactive

How did CCCc1ccc(OC(C)C(=O)Nc2sc3c(c2C(=O)OC)CCCCC3)cc1 (stereo not given) do in these assays?
Cruzain Triton: inactive; Cruzain inh noDet: inactive

What do the screens show for `COc1ccc(NC(=O)CSc2nc3ccccc3c3nc4ccccc4n23)cc1`?
Cruzain Triton: inactive; Cruzain inh noDet: inactive

How did CN(C)c1nc(Nc2ccccc2)nc(N(C)C)n1 do in these assays?
Cruzain Triton: inactive; Cruzain inh noDet: inactive

What do the screens show for `COc1ccc(-n2nc3cc(C)c(NC(=O)Cc4ccc(Cl)cc4)cc3n2)cc1`?
Cruzain Triton: inactive; Cruzain inh noDet: inactive

Results for CCc1ccc(NC(=O)CSc2ccc(-c3cccs3)nn2)cc1 ?
Cruzain Triton: inactive; Cruzain inh noDet: inconclusive

How did CCc1ccccc1NC(=O)Cn1nnc(C(=O)NCc2cccs2)c1N do in these assays?
Cruzain Triton: inactive; Cruzain inh noDet: 20µM

What do the screens show for `CCOC(=O)c1ccc(CN(Cc2ccc(Br)cc2)S(=O)(=O)c2cccc(Cl)c2C)cc1`?
Cruzain Triton: inactive; Cruzain inh noDet: inactive

Results for O=C(COC(=O)c1cc([N+](=O)[O-])ccc1NCc1ccccc1)NC1CCCc2ccccc21 (stereo not given) ?
Cruzain Triton: inactive; Cruzain inh noDet: 25.1µM

What do the screens show for `COc1ccc(CC(=O)Nc2cc3oc4ccccc4c3cc2OC)cc1`?
Cruzain Triton: inactive; Cruzain inh noDet: inactive

How did CCn1c(O)c(/C=C2\C=NN=C2c2ccc(C)cc2)sc1=S do in these assays?
Cruzain Triton: inactive; Cruzain inh noDet: 12.6µM

Results for Cc1ccc(NC(=O)N2N=C(c3ccc(F)cc3)CC2c2ccc(F)cc2)cc1 (stereo not given) ?
Cruzain Triton: inactive; Cruzain inh noDet: 1.26µM

How did Cc1cc(Cl)ccc1OC(C)C(=O)Nc1ccc(S(=O)(=O)Nc2cnc3ccccc3n2)cc1 (stereo not given) do in these assays?
Cruzain Triton: 25.1µM; Cruzain inh noDet: inconclusive

How did Cn1cc(C(=O)N/N=C/C=C/c2ccccc2)ccc1=O do in these assays?
Cruzain Triton: inactive; Cruzain inh noDet: inactive

What do the screens show for `COC(=O)c1ccccc1NC(=O)Cn1c(=O)n(Cc2ccc(C(=O)NCc3ccc4c(c3)OCO4)cc2)c(=O)c2ccccc21`?
Cruzain Triton: inactive; Cruzain inh noDet: inactive

Results for Cc1ccc(N2CC(C(=O)Nc3nnc(SCC(=O)Nc4cc(C)on4)s3)CC2=O)cc1 (stereo not given) ?
Cruzain Triton: inactive; Cruzain inh noDet: 7.9µM

What do the screens show for `CCC(CC)C(=O)OCc1cc(=O)n2nc(C3CC3)sc2n1`?
Cruzain Triton: inactive; Cruzain inh noDet: inactive

Results for Cc1ccc(-n2ncc(C(=O)N3CCN(c4cccc(C)c4)C(C)C3)c2C2CCN(C(=O)OC(C)(C)C)CC2)cc1 (stereo not given) ?
Cruzain Triton: inactive; Cruzain inh noDet: inconclusive

How did COc1ccc(OC)c(NC(=O)c2cccn2-c2nnc(N3CCCCC3)s2)c1 do in these assays?
Cruzain Triton: inactive; Cruzain inh noDet: inactive

What do the screens show for `CN1C(C)(C)CC(=NOC(=O)c2ccccc2)CC1(C)C`?
Cruzain Triton: inactive; Cruzain inh noDet: inactive

Results for O=C(O)c1cccc(NC(=O)c2cccc(S(=O)(=O)N3CCCCC3)c2)c1 ?
Cruzain Triton: inactive; Cruzain inh noDet: inactive

What do the screens show for `O=C(C[n+]1ccc2ccccc2c1)c1ccc2ccc3ccccc3c2c1`?
Cruzain Triton: inactive; Cruzain inh noDet: 3.16µM

Results for Cc1cccc(C(=O)Nc2ccc(C(=O)/C=C/c3cccnc3)cc2)c1 ?
Cruzain Triton: inactive; Cruzain inh noDet: inconclusive

Results for Cc1ccc(NC(=O)Cn2nnc(C(=O)NCc3cccs3)c2N)cc1 ?
Cruzain Triton: inactive; Cruzain inh noDet: inconclusive

Results for CCCOC(=O)c1cccc(Nc2nc(CCC)cc(=O)[nH]2)c1 ?
Cruzain Triton: inactive; Cruzain inh noDet: inactive

How did CC1=C(C(=O)Nc2ccccc2)C(c2cccs2)n2nc(SCc3ccccc3F)nc2N1 (stereo not given) do in these assays?
Cruzain Triton: inactive; Cruzain inh noDet: inactive

Results for CCOc1ccc(OC(=O)c2cn(-c3ccc(C)cc3)c(=O)c3ccccc23)cc1 ?
Cruzain Triton: inactive; Cruzain inh noDet: inactive

What do the screens show for `CCOc1ccc(CCNC(=O)Cn2nc(C)c3c(C)n(-c4ccccc4)nc3c2=O)cc1OCC`?
Cruzain Triton: inactive; Cruzain inh noDet: inactive

What do the screens show for `Oc1cccc(Nc2nc(NCC3CCCO3)c3ccccc3n2)c1` (stereo not given)?
Cruzain Triton: 18µM; Cruzain inh noDet: 13µM

What do the screens show for `CSc1nnc(SC)nn1`?
Cruzain Triton: inactive; Cruzain inh noDet: inactive

How did CC(C)c1nn2c(=O)cc(COC(=O)c3ccccc3NC(=O)c3cccc(Cl)c3)nc2s1 do in these assays?
Cruzain Triton: inactive; Cruzain inh noDet: inactive

Results for COc1ccc(NC(=O)c2ccc3c(c2)N(Cc2cccc(Cl)c2)C(=O)c2ccccc2S3(=O)=O)cc1Cl ?
Cruzain Triton: inactive; Cruzain inh noDet: 3.2µM

How did O=C(Nc1ccc(N2CCCC2)c(Cl)c1)c1ccc(Br)o1 do in these assays?
Cruzain Triton: inactive; Cruzain inh noDet: 10µM

Results for CC1Cn2c(C(=O)NCc3cccc(Br)c3)cc3cccc(c32)S1 (stereo not given) ?
Cruzain Triton: inactive; Cruzain inh noDet: inconclusive

Results for CCCC12C(=O)C(C)(C(c3ccccc3)=C1c1ccccc1)C1C(=O)N(c3ccc(C)cc3)C(=O)C12 (stereo not given) ?
Cruzain Triton: inactive; Cruzain inh noDet: 20µM

What do the screens show for `COc1ccc(-c2cc(C(=O)Nc3sc4c(c3C#N)CCCC4)c3ccccc3n2)cc1`?
Cruzain Triton: inactive; Cruzain inh noDet: 7.94µM

Results for O=c1oc2ccccc2cc1-c1csc(Cc2nc(-c3ccc(Cl)cc3)cs2)n1 ?
Cruzain Triton: inactive; Cruzain inh noDet: 10µM

How did C/C(=N\NC(=O)c1cccc(S(=O)(=O)Nc2ccccc2Cl)c1)c1ccc(-n2ccnc2)cc1 do in these assays?
Cruzain Triton: inactive; Cruzain inh noDet: 20µM

How did Clc1ccc(-c2nnc(-c3ccco3)nc2N2CCCCC2)cc1 do in these assays?
Cruzain Triton: inactive; Cruzain inh noDet: inactive

How did COc1cc(/C=N/NC(N)=S)ccc1OCC(=O)Nc1ccc(C)cc1 do in these assays?
Cruzain Triton: 2.51µM; Cruzain inh noDet: inconclusive

Results for Cc1cc2cc(CNS(=O)(=O)c3ccc4ccccc4c3)ccc2n1C ?
Cruzain Triton: inactive; Cruzain inh noDet: 25.1µM

How did Cc1c(Cl)cccc1N=c1c([N+](=O)[O-])nn(-c2ccccc2)n1O do in these assays?
Cruzain Triton: inactive; Cruzain inh noDet: 20µM

What do the screens show for `N#C/C(=C\c1cc([N+](=O)[O-])c(N2CCOCC2)cc1N1CCOCC1)c1nc2ccccc2[nH]1`?
Cruzain Triton: inactive; Cruzain inh noDet: inconclusive

What do the screens show for `C[C@@H]1[C@H](O)[C@@H](C)/C=C/C=C/C=C/C=C/C=C/C=C/C=C/[C@H](O[C@@H]2O[C@H](C)[C@@H](O)[C@H](N)[C@@H]2O)C[C@@H]2O[C@](O)(C[C@@H](O)C[C@@H](O)[C@H](O)CC[C@@H](O)C[C@@H](O)CC(=O)O[C@H]1C)C[C@H](O)[C@H]2C(=O)O`?
Cruzain Triton: inactive; Cruzain inh noDet: inconclusive

Bioassay records from PubChem.
